# Experimental data from PubChem BioAssay (Tox21).
# Unmarked numbers belong to inactive results. A call without a number means that no potency is given here. Activity calls are given as the source filed them. Calls come from the whole dose curve; as a rule, active = well fitted curve in the direction sought with a large enough effect in the repeat runs; inconclusive = weak or mixed curves; inactive = flat fitted curve, though single readings scatter.
# Test: qHTS assay to test for compound auto fluorescence at 460 nm (blue) in HepG2 cells (AID 720687)
# Conditions: autofluorescence 405/460 nm, 1 h; series mostly up to 91.3 µM
# Excerpt: U.S. Tox21 Program National Center for Advancing Translational Sciences [NCATS] NIH Chemical Genomics Center [NCGC] U.S. Environmental Protection Agency [EPA] National Institutes of Environmental Health Sciences [NIEHS] National Toxicology Program [NTP] U.S. Food and Drug Administration [FDA] Tox21 Assay Overview: Compound auto fluorescence often interferes with screening of the compound library against various biological targets and signaling pathways. Some of these compounds may have fluorophoric properties. Such properties may interfere with the assay outputs resulting in false positives and/or negatives. To decrease such complications and ensure the compound activities are relevant in terms of biological response, the Tox21 10K compound library was screened for auto fluorescence. From the fluorophores used as reporter signals in our screening assays, the auto fluorescence equivalencies of compounds against three fluorophores have been evaluated: Triamterene, Fluorescein and Rose Bengal sodium for blue, green and red fluorescence, respectively. The fluorescence intensities were measured using Excitation/Emission wavelengths at 405/460nm, 485/535nm and 540/590nm for blue, green and red labels, respectively. This assay includes the blue fluorescence data.
# Tox21 Assay Protocol Summary: 2,000 HepG2 cells in 5 uL of culture medium (MEM containing 10% FBS) per well were dispensed into black wall/clear bottom 1536-well plates using a Multidrop Combi Dispenser (ThermoFisher Scientific, Waltham, MA). The assay plates were incubated overnight at 37 C to allow cell attachment to the well bottom, followed by the transfer of 23 nL compound or DMSO vehicle by a pintool work station (Kalypsys , San Diego, CA). After the assay plates were incubated for 1 hr at 37 C and 5% CO2, fluorescence intensities in the assay plates were measured by an Envision (PerkinElmer, Shelton, CT) plate reader using three labels for measuring blue, green and red fluorescence at […] 460, 535 and 590 nm respectively.
SMILES,Potency,"fluorescence, % of fluorescent control"
CC(CCO)CCc1ccccc1 (stereo not given),inactive,–
CC1C2CC(CC2C2CCCC(O)C2)C1(C)C (stereo not given),inactive,–
CCCCN(CCCC)CCCOC(=O)c1ccc(N)cc1,–,-0.0696% [at 18.6 µM]
CCCCCCCC/C=C\CCCCCCCC(=O)OC(CO)CO,inactive,–
Brc1cc(-c2ccc(Br)c(Br)c2Br)cc(Br)c1Br,inactive,–
CCC(C)(C)C1CCC(O)CC1 (stereo not given),inactive,–
CCNC(=O)N1CCN(CCCC(c2ccc(F)cc2)c2ccc(F)cc2)CC1,inactive,–
COC(=O)[C@@H]1CC2=CC(=O)CC[C@]2(C)[C@@]23O[C@@H]2C[C@@]2(C)[C@@H](CC[C@@]24CCC(=O)O4)[C@H]13,inactive,–
Cc1oncc1C(=O)Nc1ccc(C(F)(F)F)cc1,inactive,–
CCCC1C(CC)=CC(CC)=CN1c1ccccc1 (stereo not given),inactive,–
CCCCCCOC(=O)CCCCCCCC(=O)OCCCCCC,inactive,–
C/C=C/C=C/CCCCCCCO,inactive,–
OC/C(Br)=C(\Br)CO,inactive,–
O=S(=O)(c1ccccc1)c1ccc(Cl)cc1,inactive,–
Cc1cc(OI)c(C(C)C)cc1-c1cc(C(C)C)c(OI)cc1C,inactive,–
O=C(CS)OCCOC(=O)CS,inactive,–
CC1=CC(=O)CC(C)(C)C1(O)/C=C/C(C)=C\C(=O)O (stereo not given),inactive,–
C(=C\c1ccccc1)/CN1CCN(C(c2ccccc2)c2ccccc2)CC1,–,0.0775% [at 18.6 µM]
CCC(C(=O)OCCOCCN(CC)CC)c1ccccc1 (stereo not given),inactive,–
O=C(CCCN1CCC(O)(c2ccc(Br)cc2)CC1)c1ccc(F)cc1,–,0.0362% [at 18.6 µM]

SMILES,Potency,"fluorescence, % of fluorescent control"
Cc1oc(C)c(C(=O)Nc2ccccc2)c1C,inactive,–
Nc1ccc(C(=O)OCCCOC(=O)c2ccc(N)cc2)cc1,inactive,–
CCOC(=O)OCC,inactive,–
O=C(CCC1CCN(Cc2ccccc2)CC1)c1ccc2c(c1)NCCCC2,inactive,–
CC1CC(=O)NN=C1c1ccc(NCC(C)(C)NCC(O)COc2cc(Cl)ccc2C#N)cc1 (stereo not given),inactive,–
CN1CCCN=C1/C=C/c1cccs1,inactive,–
CCOC(=N)CC(=O)OCC,inactive,–
CC(C)(C)C(=O)C(Oc1ccc(Cl)cc1)n1ccnc1 (stereo not given),inactive,–
CO/N=C1\CN(c2nc3c(cc2F)c(=O)c(C(=O)O)cn3C2CC2)CC1CN (stereo not given),inactive,–
CCCCC(CC)COC(=O)COc1ccc(Cl)cc1C (stereo not given),inactive,–
O=C(O)C(Cc1cc(I)c(O)c(I)c1)c1ccccc1 (stereo not given),inactive,–
CCc1nn(CCCN2CCN(c3cccc(Cl)c3)CC2)c(=O)n1CCOc1ccccc1,inactive,–
Nc1ccc(S(=O)(=O)O)c(N)c1,inactive,–
C=C(C)C(=O)OCCOC(=O)CC(C)=O,inactive,–
N#C[C@@H]1C[C@@H]2C[C@@H]2N1C(=O)[C@@H](N)C12CC3CC(CC(O)(C3)C1)C2,inactive,–
Oc1cc(O)c(Cl)cc1Cl,inactive,–
COc1cc2c(cc1OC)-c1cc(=Nc3c(C)cc(C)cc3C)n(C)c(=O)n1CC2,inactive,–
N#C/C(=C1\SCC(c2ccccc2Cl)S1)n1ccnc1 (stereo not given),inactive,–
Cc1ccc(Nc2nccc(N(C)c3ccc4c(C)n(C)nc4c3)n2)cc1S(N)(=O)=O,inactive,–
O=C(/C=C/c1ccccc1)OCCCc1ccccc1,inactive,–
